Results filed as inconclusive are left out. A number with no mark means an inactive call. Calls of active or inactive are those of the source. Calls follow the shape of the dose curve; as a rule, active = well fitted inhibition curve with a large enough effect; inconclusive = small, poorly fitted or top-dose-only effect; inactive = flat fitted curve, though single readings scatter.
Experiments:
HaCat [1] = assay: Cytotoxic Profiling of Annotated Libraries Using Quantitative High-Throughput Screening (AID 1296008); settings: Five cell lines viability, CellTiter-Glo ATP luminescence, 48-72 h; max response: stronger effect = lower value; also: potency is read from the fitted curve at half-maximal effect; as to max response: % is scaled to controls: 0 for no effect and ±100 for the full control effect
Method in brief: (§1)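 Compounds were pin-transferred onto cells and incubated 48 or 72 hr at 37 degree Celsius, 95% humidity. CellTiter-Glo was added, plates sat 10 min at room temperature, then ATP-coupled luminescence was imaged as the viability read-out.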

KB-3-1 = assay: as above; settings: Five cell lines viability, CellTiter-Glo ATP luminescence, 48-72 h; max response: stronger effect = lower value
Method in brief: as §1

NIH3T3 = assay: as above; settings: Five cell lines viability, CellTiter-Glo ATP luminescence, 48-72 h; max response: stronger effect = lower value
Method in brief: as §1

HACAT [2] = assay: qHTS assay to identify novel small-molecules to repurpose for Merkel cell carcinoma treatment (AID 1296009); settings: MCC and control cell lines, CellTiter-Glo viability, 72 h; at 44.8 µM (top of the series) unless noted
Method in brief: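 qHTS format: cells treated with library compounds in DMSO across 8 (NPC) or 11 (MIPE) concentrations. Readout after 72 hr at 37 degree celsius was CellTiter-Glo luminescence.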
Also: nearly all actives have a fitted effect of over 60% in size.

`COc1ccc(-n2c(SCCCN3C(=O)c4cccc5cccc(c45)C3=O)nnc2-c2ccncc2)cc1` was tested, and the outcome (HaCat [1]) was “inactive”, the max response (KB-3-1) was -1.97% and the max response (NIH3T3) was -2.58%. The outcome (HACAT [2]) was “inactive”.

In the case of `O=c1[nH]c([C@@H]2CCCN2)nc2c1oc1ccc(Cl)cc12`, the Potency (HaCat [1]) is reported as 1.46 µM (active), the max response (KB-3-1) is reported as -19.5% and the max response (NIH3T3) is reported as -23.2%.

`COc1cc(C(=O)NCC2(N(C)C)CCCC2)cc(OC)c1OCc1ccccc1` showed a max response (HaCat [1]) of 3.73%, a max response (KB-3-1) of 3.26% and a max response (NIH3T3) of -9.79%.

`O=C(NCc1cccs1)c1cc2nc(-c3ccco3)cc(C(F)(F)Cl)n2n1` was tested, and the outcome (HaCat [1]) was “inactive”, the max response (KB-3-1) was 3.07% and the max response (NIH3T3) was -24.5%. For the same molecule, the outcome (HACAT [2]) was “inactive”.

`CN1CCN(S(=O)(=O)c2ccc(-c3cnc(N)c(C(=O)Nc4cccnc4)n3)cc2)CC1` was tested, and the max response (HaCat [1]) was -21.1%, the max response (KB-3-1) was 3.5% and the Potency (NIH3T3) was 0.632 µM (active).

`Cc1nc(C#Cc2ccnc(Cl)c2)c(C)n1-c1ccc(OC(F)(F)F)cc1` was tested, and the outcome (HaCat [1]) was “inactive”, the max response (KB-3-1) was -15.3% and the max response (NIH3T3) was -27.8%. For the same molecule, the outcome (HACAT [2]) was “inactive”.

`COc1cc(C#N)ccc1S(=O)(=O)Nc1ccc2c(c1)cc(C)c(=O)n2C` showed a max response (HaCat [1]) of -9.16%, a max response (KB-3-1) of -22.2% and a max response (NIH3T3) of -0.625%.

With `COc1ccc(Cl)c(Nc2ncnc3cc(OCC4CCN(C)CC4)c(OC)cc23)c1` the Potency (HaCat [1]) was 4.11 µM (active), the max response (KB-3-1) was 2.68% and the Potency (NIH3T3) was 7.31 µM (active).

In the case of `CC(=O)O[C@@H]1C2=C(O)C(=O)[C@](C)(OC(C)=O)C(=O)C2=CO[C@@]12O[C@@H](C)CC[C@H]2OC(C)=O`, the outcome (HaCat [1]) is reported as “inactive”, the outcome (KB-3-1) is reported as “inactive” and the max response (NIH3T3) is reported as -10.7%. For the same molecule, the outcome (HACAT [2]) was “inactive [at 17.4 µM]”.

For `CCCCOc1ccc(S(=O)(=O)n2c(C)nc3ccccc32)cc1`, the max response (HaCat [1]) was 3.36%, the max response (KB-3-1) was -24.1% and the max response (NIH3T3) was -1.64%.

In the case of `Cn1c(CO)c(-c2ccccc2)c2cc([N+](=O)[O-])ccc21`, the max response (HaCat [1]) is reported as -23.7%, the max response (KB-3-1) is reported as -20.1% and the max response (NIH3T3) is reported as -3.34%.

For `C=CC(=O)N1CCCN(c2cc(NCCC(=O)O)nc(-c3ccccn3)n2)CC1`, the outcome (HaCat [1]) was “inactive”, the max response (KB-3-1) was -3.55% and the max response (NIH3T3) was -29.3%. The outcome (HACAT [2]) was “inactive”.

For `C=C1C(=O)OC2C1CCC1(C)C(O)CCC(=C)C21` (stereo not drawn), the outcome (HaCat [1]) was “inactive”, the max response (KB-3-1) was 7.7% and the max response (NIH3T3) was -19.9%. For the same molecule, the outcome (HACAT [2]) was “inactive”.

`COc1ccc(OC)c(-c2ccc(NC(=O)c3ccncc3F)cc2)c1` showed a max response (HaCat [1]) of -19.1%, a max response (KB-3-1) of -12.6% and a max response (NIH3T3) of 0.707%.

For `CC1=C(c2ccc(NC(=O)c3c(F)cccc3F)cc2)CN(c2nccs2)CC1`, the max response (HaCat [1]) was -2.64%, the outcome (KB-3-1) was “inactive” and the max response (NIH3T3) was -1.55%.

In the case of `COc1cc2ncnc(Nc3cccc(I)c3)c2cc1OC`, the Potency (HaCat [1]) is reported as 4.61 µM (active), the Potency (KB-3-1) is reported as 9.2 µM (active) and the outcome (NIH3T3) is reported as “inactive”.

With `Fc1ccc(-c2cncc(CN3CCN(c4cccc5c4OCCO5)CC3)c2)cc1` the outcome (HaCat [1]) was “inactive”, the max response (KB-3-1) was -10.8% and the max response (NIH3T3) was -12.4%. For the same molecule, the outcome (HACAT [2]) was “inactive”.

Molecule `CC(C)c1ccc(-c2cc(=O)c3ccccc3o2)cc1` has a max response (HaCat [1]) of -4.45%, a max response (KB-3-1) of -3.41% and a max response (NIH3T3) of -24.9%.

With `O=C(NCCN1CCOCC1)c1cc2c(Oc3ccc(NC(=O)C4(C(=O)Nc5ccc(F)cc5)CC4)cc3)ccnc2[nH]1` the max response (HaCat [1]) was -28.8%, the max response (KB-3-1) was 4.4% and the Potency (NIH3T3) was 6.51 µM (active).

`O=C(Nc1ncc([N+](=O)[O-])s1)c1ccccc1O` was tested, and the outcome (HaCat [1]) was “inactive”, the Potency (KB-3-1) was 8.2 µM (active) and the outcome (NIH3T3) was “inactive”. The outcome (HACAT [2]) was “inactive”.

In the case of `S=C(c1ccc(-c2ccc(Cl)c(Cl)c2)o1)N1CCCCC1`, the outcome (HaCat [1]) is reported as “inactive”, the max response (KB-3-1) is reported as 6.89% and the max response (NIH3T3) is reported as 2.68%. For the same molecule, the outcome (HACAT [2]) was “inactive”.

In the case of `OC1CCC(Nc2nc(-c3ccccc3)nc3[nH]ccc23)CC1` (stereo not drawn), the max response (HaCat [1]) is reported as -12.5%, the max response (KB-3-1) is reported as 7.97% and the max response (NIH3T3) is reported as -18.3%.

In the case of `C=CCc1ccc(OC(C)Cc2ccc(OC)c(OC)c2)c(OC)c1` (stereo not drawn), the outcome (HaCat [1]) is reported as “inactive”, the max response (KB-3-1) is reported as -25.6% and the max response (NIH3T3) is reported as -6.99%. The outcome (HACAT [2]) was “inactive”.

With `O=C(Nc1cnc(Cl)nc1)c1ccc(F)c(F)c1` the outcome (HaCat [1]) was “inactive”, the max response (KB-3-1) was 3.36% and the max response (NIH3T3) was 1.41%. For the same molecule, the outcome (HACAT [2]) was “inactive”.

From PubChem BioAssay (NCATS)
